Screens (PubChem)
Only some compounds are listed: those with a hit (about 27% of all), similar ones and a draw of the others.
CYP2C9 inhib = inhibitors of human CYP2C9 | inhibition, % at 5 µM | hit rate 20% among 96,000 | CYP2C9 Supersomes, luciferin-H conversion, luminescence | P11712;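 active = blocking of liver enzyme CYP2C9 beyond about 50% at 5 µM, limit read from the data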
Target sequence (P11712 whole entry, looked up): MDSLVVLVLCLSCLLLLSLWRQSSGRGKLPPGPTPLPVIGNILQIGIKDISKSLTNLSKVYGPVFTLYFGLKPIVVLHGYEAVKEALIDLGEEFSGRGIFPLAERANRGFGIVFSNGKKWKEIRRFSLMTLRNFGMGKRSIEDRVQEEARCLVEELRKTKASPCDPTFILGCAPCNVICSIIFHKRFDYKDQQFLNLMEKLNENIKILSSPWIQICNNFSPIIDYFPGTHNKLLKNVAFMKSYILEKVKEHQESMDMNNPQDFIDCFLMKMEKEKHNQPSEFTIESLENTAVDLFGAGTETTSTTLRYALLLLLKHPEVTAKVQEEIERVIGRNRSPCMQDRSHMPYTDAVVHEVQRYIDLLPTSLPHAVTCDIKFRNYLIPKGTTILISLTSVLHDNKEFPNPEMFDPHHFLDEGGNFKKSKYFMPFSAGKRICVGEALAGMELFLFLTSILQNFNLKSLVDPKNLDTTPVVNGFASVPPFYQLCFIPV
sEH activator = increases human soluble epoxide hydrolase activity. P34913. purified human sEH enzymatic activity, activator screen. activation, % at 2 µM. hit rate 0.04% among 91,000. AID 717; in the data active = activation above about 37%
CYP2C9 act = CYP2C9 (human) activation; P11712; hit rate 1.4% among 96,000; AID 1024; recombinant CYP2C9, luciferin-H conversion, luminescence; stronger effect = higher value; factor 1 = untreated enzyme, 0 = blocked; activation factor at 5 µM;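 active = activation factor of 2 or more for CYP2C9 at a 5 µM dose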
CYP2C19 act = cytochrome P450 2C19 (human) activation. recombinant CYP2C19, luciferin-H EGE luminescence; stronger effect = higher value; 0 = fully inhibited enzyme, 1 = untreated enzyme. activation factor at 5 µM. 96,000 tested, under 10 active. AID 1025;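 active = activation factor of at least 2 at 5 µM in the primary screen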
CYP2C19 inh = inhibitors of human CYP2C19 | CYP2C19 Supersomes, luciferin-H EGE luminescence, 30 min | inhibition, % at 5 µM | hit rate 21% among 96,000 | AID 778;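 active = CYP2C19 inhibition above a set limit at 5 µM in the primary screen, cut at about 50% in these data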
sEH inhibitor = blocks human soluble epoxide hydrolase activity. recombinant human sEH enzymatic activity assay. inhibition, % at 2 µM. hit rate 0.34% among 91,000; in the data active = inhibition above about 80%
Large screens that a line does not name were inactive.

CCOC(=O)Cc1nnc(NC(=O)CSc2nnc3c4ccccc4n(C(C)C)c3n2)s1	CYP2C9 inhib 98.1, CYP2C19 inh 77.6 (no result: sEH activator, sEH inhibitor)
O=C(NCc1ccc(Cl)cc1)c1noc2c1CCCC2	CYP2C9 inhib 78.0, CYP2C19 inh 64.0 (no result: sEH activator, sEH inhibitor)
CC(C)CCN(C(=O)Nc1ccccc1)C(C)c1cccs1 (stereo not given)	CYP2C9 inhib 74
CC(C)C[C@H](NC(=O)OC(C)(C)C)C(=O)N/N=C/C1=Cc2ccccc2OC1C (stereo not given in full)	none
CC(C)N(C(=O)c1ccc2nc3c4ccccc4c4ccccc4c3nc2c1)C(C)C	none (no result: CYP2C9 inhib, CYP2C9 act, CYP2C19 act, CYP2C19 inh)
COCCCNC(=O)CCCn1c(=O)[nH]c2ccccc2c1=O	none
COc1ccc(CN(Cc2cc3cc4c(cc3[nH]c2=O)OCO4)C(=O)NC2CCCCC2)cc1	CYP2C9 inhib 90
CCOC(=O)C(Sc1nnc2c3ccccc3n(CC)c2n1)C(=O)OCC	none
O=S(=O)(c1ccc(Br)s1)n1cccn1	none
c1ccc(-c2ccc(-c3nc(-c4cccnc4)no3)cc2)cc1	none (no result: sEH activator, sEH inhibitor)
CCCCC(=O)Nc1ccc(NC(=O)C2CC2)nc1	none (no result: CYP2C9 inhib, CYP2C9 act, CYP2C19 act, CYP2C19 inh)
CCc1cccc(CC)c1NC(=O)c1cccc(NC(=O)c2ccccc2)c1	CYP2C9 inhib 74
CC1CCN(C(=O)C2CCN(C(=O)c3cc4sccc4n3Cc3ccc(F)cc3)CC2)CC1	CYP2C9 inhib 72.9
COc1ccc(CCN2C(=O)C3C4C=CC(C3C2=O)C2C(=O)N(CCc3ccc(OC)c(OC)c3)C(=O)C42)cc1OC (stereo not given)	none
O=c1oc2ccccc2c2c1nc(C(F)(F)F)n2-c1ccccc1	none
CCn1c(SC)nnc1-c1c[nH]c2ccccc12	CYP2C19 inh 72 (no result: sEH activator, sEH inhibitor)
CCC(=O)NC(C)C(c1cccs1)N1CCN(Cc2ccccc2)CC1 (stereo not given)	none
Cc1ccc(C(=O)/C=C/Nc2ccc([N+](=O)[O-])cc2Br)cc1	none
c1ccc(C2OC3c4cccc5cccc(c45)C3N2c2ccccc2)cc1 (stereo not given)	none (no result: CYP2C9 inhib, CYP2C9 act, CYP2C19 act, CYP2C19 inh)
COc1ccc(-c2c(C#N)c(SCC(=O)Nc3ccccc3)nc3c2CCCC3)cc1	none (no result: CYP2C9 inhib, CYP2C9 act, CYP2C19 act, CYP2C19 inh)
Cc1nc(C)c(C(=O)Nc2ccc(Oc3ccccc3)cc2)o1	none
c1ccc(C2=NC(c3ccccc3)N=C(c3ccccc3)N2)cc1	none (no result: CYP2C9 inhib, CYP2C9 act, CYP2C19 act, CYP2C19 inh)
Cc1ccccc1Cn1nc(C)c(NC(=O)c2cc3nc(-c4ccco4)cc(C(F)(F)F)n3n2)c1C	none
CCOC(=O)c1cc(-c2ccc(OC)cc2)nc2c1c(C)nn2CCC#N	none
CCc1ccc2[nH]c(=O)c(CN(CCCN3CCOCC3)C(=O)Nc3cccc(Cl)c3)cc2c1	none
O=C(COC(=O)c1cccnc1Nc1cccc(C(F)(F)F)c1)NCCN1C(=O)CSC1=O	CYP2C9 inhib 96.8, CYP2C19 inh 62.7
COCCCNC(=O)CC(NS(=O)(=O)c1ccc(OC)cc1)c1ccc(OC)cc1 (stereo not given)	none
COc1cccc(-n2c(SCC(=O)Nc3cc(C)on3)nc3c([nH]c4ccccc43)c2=O)c1	CYP2C9 inhib 54
O=C(COc1ccccc1)NC(NC(=S)Nc1ccccc1C(=O)O)C(Cl)(Cl)Cl (stereo not given)	CYP2C9 inhib 81.8
N#CCC(CNc1ncc(C(F)(F)F)cc1Cl)OC(=O)c1ccc(Cl)cc1Cl (stereo not given)	CYP2C9 inhib 50.2
CN(CC(=O)NCCc1ccccc1)S(=O)(=O)c1cccs1	CYP2C19 inh 58.0 (no result: sEH activator, sEH inhibitor)
CNS(=O)(=O)c1cccc(C(=O)OCC(=O)C23CC4CC(CC(C4)C2)C3)c1	none
CC(=O)c1cc2c(cc1NS(=O)(=O)c1ccccc1)OCO2	CYP2C9 act 2.8, CYP2C19 inh 88.2
Cc1ccc(SCC(=O)NC(=O)NCc2ccco2)cc1C	none
Cc1ccc(C(C)C)c(OCC(=O)c2c(O)c3ccccc3oc2=O)c1	none (no result: CYP2C9 inhib, CYP2C9 act, CYP2C19 act, CYP2C19 inh)
COc1ccc(S(=O)(=O)N(C)CC(=O)Nc2ccccc2SC)cc1	CYP2C19 inh 98.0
CC(C)(C)n1nnnc1C(c1cccs1)N1CCCc2ccccc21 (stereo not given)	none
COc1ccc(-n2c(Cc3cccn3C)nnc2SCC(=O)Nc2ccc(C(C)=O)cc2)cc1	none
CCC(=NCc1ccco1)c1c(C(F)(F)F)[nH]n(-c2nc3ccccc3s2)c1=O	CYP2C9 inhib 69.9, CYP2C19 inh 64.0
CC(C)NC(=O)C1CCN(C(=O)c2cc3sccc3n2Cc2ccc(F)cc2)CC1	CYP2C9 inhib 72.3, CYP2C19 inh 56.5
CCOC(=O)c1c(C)[nH]c(C(=O)CSc2ccccc2)c1C	CYP2C9 inhib 96, CYP2C19 inh 84 (no result: sEH activator, sEH inhibitor)
O=C(C1CCC1)N1CCC(c2nc3c(nnn3Cc3c(F)cccc3Cl)c(=O)[nH]2)CC1	CYP2C9 inhib 71
